{"source": "PubChem BioAssay AID1878", "about": "(Sanford-Burnham Center for Chemical Genomics, 2009)", "note": "Screen size: about 1,000 compounds; about 200 (20%) were called active. A selection follows. Potency and affinity values are given separately. Unmarked numbers belong to inactive results. Rule as the data show it: active = inhibition above about 55%; inactive = the rest."}
{"molecular_target": "Dual specificity protein phosphatase 3 (Homo sapiens) (UniProt P51452)", "sequence (P51452 whole entry, looked up)": "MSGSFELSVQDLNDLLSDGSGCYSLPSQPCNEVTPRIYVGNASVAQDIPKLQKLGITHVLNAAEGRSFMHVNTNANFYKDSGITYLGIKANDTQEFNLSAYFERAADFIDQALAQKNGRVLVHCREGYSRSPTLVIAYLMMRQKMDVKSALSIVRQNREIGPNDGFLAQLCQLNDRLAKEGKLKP", "experiment": "VHR1 phosphatase inhibitors, biochemical (AID 1878)", "details": "recombinant VHR phosphatase, fluorogenic substrate; at 13.3 µM; active compounds read high"}
{"molecule": "Cc1cc(NC(=O)CCCN2C(=O)/C(=C\\c3cccs3)SC2=S)no1", "inhibition": "-12%"}
{"molecule": "O=c1c2c(-c3cccc([N+](=O)[O-])c3)ccnc2[nH]n1-c1ccccc1", "inhibition": "74.2% (active)"}
{"molecule": "CC1(c2ccc3ccccc3c2)NC(=O)NC1=O", "note": "(centres undefined)", "inhibition": "-8.8%"}
{"molecule": "CCCn1c2ccccc2c2cnn(CC(=O)NCCCN3CCCC(C)C3)c(=O)c21", "note": "(centres undefined)", "inhibition": "-8.7%"}
{"molecule": "O=C(O)C1Nc2c(O)cc(Cl)c([N+](=O)[O-])c2C2C=CCC12", "note": "(centres undefined)", "inhibition": "92.7% (active)"}
{"molecule": "c1ccc(NC2=NCCCS2)cc1", "inhibition": "-2.2%"}
{"molecule": "CCN(CC)c1ccc(NC(=O)c2c(C)noc2C)cc1", "inhibition": "-3.1%"}
{"molecule": "COc1ccc(C(=O)N(C)CCCC2CCCC2)cc1OC1CCN(C(C)C)CC1", "inhibition": "-11.7%"}
{"molecule": "CN(C)N1C(N)=C(C#N)C(c2cccc(Cl)c2)C2=C1CCCC2=O", "note": "(centres undefined)", "inhibition": "0.6%"}
{"molecule": "CCC(C)N(C(=O)c1csnn1)C(C(=O)NC1CCCC1)c1ccccc1F", "note": "(centres undefined)", "inhibition": "10%"}
{"molecule": "COc1cccc(NC(=O)NCCN2CCCCC2)c1", "inhibition": "-15.8%"}
{"molecule": "CCCN1C2CCCC1CC(NC(=O)c1ccccc1OC)C2", "note": "(centres undefined)", "inhibition": "-6.6%"}
{"molecule": "CCC1CCCCN1CCCNC(=O)CS(=O)Cc1nc(-c2ccc(OC)c(OC)c2)oc1C", "note": "(centres undefined)", "inhibition": "15.7%"}
{"molecule": "Cc1cccc(NC(=O)CN2C(=O)S/C(=C\\c3cccn3-c3cccc(C(=O)O)c3)C2=O)c1", "inhibition": "75.6% (active)"}
{"molecule": "CCN(C(=O)c1ccc(S(=O)(=O)N(C)C)cc1)C(C)C(=O)Nc1ccc(C)cc1", "note": "(centres undefined)", "inhibition": "5.9%"}
{"molecule": "CCOC(=O)CN(C)Cc1cn[nH]c1-c1ccc2cc(OC)ccc2c1", "inhibition": "4%"}
{"molecule": "COc1cc(/C=C2\\SC(=O)N(Cc3ccc(F)cc3)C2=O)cc([N+](=O)[O-])c1O", "inhibition": "53% (active)"}
{"molecule": "COc1cccc(CNC(=O)C2CCN(c3nn4c(=O)cc(C)nc4s3)CC2)c1", "inhibition": "-8.6%"}
{"molecule": "CC1=C(C(=O)OCC2CCCCC2)C(c2ccc(F)cc2)NC(=O)N1", "note": "(centres undefined)", "inhibition": "-8.4%"}
{"molecule": "COc1cccc(COC(=O)C2CCN(C(=O)c3ccccc3C)CC2)c1OC", "inhibition": "-4.4%"}
{"molecule": "CC1CCN(S(=O)(=O)c2ccc3c(c2)N(CC(=O)NCCCN2C(C)CCCC2C)C(=O)CO3)CC1", "note": "(centres undefined)", "inhibition": "-11.5%"}
{"molecule": "CCc1nn(CC(=O)NCc2ccccc2Cl)c(=O)c2cccn12", "inhibition": "17.5%"}
{"molecule": "Cc1cc(C)cc(NCc2cc(=O)oc3cc(C)c(O)cc23)c1", "inhibition": "8.5%"}
{"molecule": "CCOc1ccc(C(=O)OCC(=O)NCc2ccco2)cc1OCC", "inhibition": "3.1%"}
{"molecule": "NC(=O)C(c1ccccc1)c1ccc(C(=O)c2ccccc2)cc1", "note": "(centres undefined)", "inhibition": "-3.2%"}
{"molecule": "CC(C(=O)Nc1cccc(S(=O)(=O)N2CCOCC2)c1)N1CCN(C)CC1", "note": "(centres undefined)", "inhibition": "-1.7%"}
{"molecule": "CSc1nsc2nc(=O)c(/C=C3\\C(C)=Nc4ccccc43)c(N)n12", "inhibition": "7.5%"}
{"molecule": "COc1cccc(-c2nc(CS(=O)(=O)CC(=O)NCCCN3CC(C)CC(C)C3)c(C)o2)c1", "note": "(centres undefined)", "inhibition": "-0.7%"}
{"molecule": "COc1ccc(C(=O)N2CCCCCCC2)cc1OC1CCN(C(C)C)CC1", "inhibition": "-3.1%"}
{"molecule": "COc1cc(CCC(=O)NCc2ccc3c(c2)OCO3)cc(OC)c1OC", "inhibition": "0.3%"}
{"molecule": "O=C(C1CC1)N1N=C(c2cccc(Br)c2)CC1(O)C(F)(F)F", "note": "(centres undefined)", "inhibition": "2.7%"}
{"molecule": "Cn1c2ccccc2c(=O)c2ccc(C#Cc3ccccn3)cc21", "inhibition": "75.5% (active)"}
{"molecule": "COc1ccc(CN2CCNC(=O)C2CC(=O)NCC2CCOCC2)c(C)c1C", "note": "(centres undefined)", "inhibition": "15.1%"}
{"molecule": "CC(C)CCNC(=O)CN(C(=O)CCC(=O)Nc1ccccn1)c1ccc2c(c1)OCCO2", "inhibition": "5.2%"}
{"molecule": "CC(=O)NCCC(=O)N(C)CC1CCN(CCc2cccc(C(F)(F)F)c2)CC1", "inhibition": "-21.4%"}
{"molecule": "CC1=CC(=C2C=CC(=O)C=C2)C=C(C)N1C", "inhibition": "4.7%"}
{"molecule": "Cc1c(C)c2ccc(O[C@@H]3O[C@H](CO)[C@H](O)[C@H](O)[C@H]3O)c(C)c2oc1=O", "inhibition": "-3.5%"}
{"molecule": "CCCN1CCC(=O)N([C@H](CSc2ccccc2)CC(C)C)CC1", "inhibition": "-3.5%"}
{"molecule": "COc1cc(N=Cc2c(CO)cnc(C)c2O)cc(OC)c1OC", "inhibition": "-8.3%"}
{"molecule": "O=c1oc(-c2ccccc2Cl)nc2ccsc12", "inhibition": "5.6%"}
{"molecule": "Cc1c(C)c2ccc(OCC(=O)NCCCn3ccnc3)c(C)c2oc1=O", "inhibition": "-9.5%"}
{"molecule": "Nc1ccc2c(c1Cl)C(=O)c1ccc(N)c(Cl)c1C2=O", "inhibition": "99.8% (active)"}
{"molecule": "COc1ccc(C2NC(=O)CCC2[N+](=O)[O-])cc1OC", "note": "(centres undefined)", "inhibition": "-5.6%"}
{"molecule": "COc1cc(OC)c(NC2=CC(=O)C(=O)c3ccccc32)cc1Cl", "inhibition": "6.7%"}
{"molecule": "CSc1ccc(NC(=O)N2CCN(c3nc4ccccc4s3)CC2)cc1", "inhibition": "5%"}
{"molecule": "Cc1nc(C(C)NC(=O)c2ccc(OC3CCN(Cc4ccccn4)CC3)cc2)c(C)s1", "note": "(centres undefined)", "inhibition": "-8.5%"}
{"molecule": "CC(C)(C)c1ccc2c(c1)OC(C(=O)N/N=C\\c1ccc[nH]1)CO2", "note": "(centres undefined)", "inhibition": "6.8%"}
{"molecule": "O=C(NN1C(=O)C2C(C1=O)C1C=CC2C12CC2)c1ccccc1", "note": "(centres undefined)", "inhibition": "3.2%"}
{"molecule": "N=C1/C(=C/c2ccc(-c3cccc(C(=O)O)c3)o2)C(=O)N=C2SC=C(c3ccccc3)N12", "inhibition": "79.5% (active)"}
{"molecule": "CC(NC(=O)C(=O)N1CCCCC1)C(c1cccs1)N1CCN(C)CC1", "note": "(centres undefined)", "inhibition": "-4.5%"}
{"molecule": "O=[N+]([O-])c1ccc(-c2nnc(S)n2-c2ccccc2)cc1", "inhibition": "-5.8%"}
{"molecule": "O=C(Nc1ccccc1C(=O)O)c1ccc2c(c1)C(=O)N(c1cccc([N+](=O)[O-])c1)C2=O", "inhibition": "2.4%"}
{"molecule": "O=[N+]([O-])c1ccc(Oc2cccc3cccnc23)c(Cl)c1", "inhibition": "-14.5%"}
{"molecule": "COc1cc(/C=N/Nc2ccc([N+](=O)[O-])cn2)cc(OC)c1O", "inhibition": "-5.7%"}
{"molecule": "Cc1cc(C(=O)O)ccc1-c1ccc(/C=C2\\SC(=O)N(CC(=O)Nc3ccc4c(c3)OCO4)C2=O)o1", "inhibition": "96.8% (active)"}
{"molecule": "CCOCCn1cnc2sc(C(=O)NCCCN3CCOCC3)c(C)c2c1=O", "inhibition": "9.7%"}
{"molecule": "CCOC(=O)c1ccc(NCCc2ccc(OC)c(OC)c2)c(N)c1", "inhibition": "33%"}
{"molecule": "Cc1ccc2c(c1)N(CC(=O)NCCCN1CCCCC1C)C(=O)c1cccnc1O2", "note": "(centres undefined)", "inhibition": "-7.1%"}
{"molecule": "COc1ccc(CC(=O)N/N=C(\\C)CC(=O)Nc2ccc(N(C)C)cc2)cc1", "inhibition": "-12.6%"}
{"molecule": "CC(=O)Nc1ccc(N2C(=O)CSC2c2cccc(Br)c2)cc1", "note": "(centres undefined)", "inhibition": "1.4%"}
{"molecule": "CCNC(=O)c1cc(Br)ccc1Cl", "inhibition": "-8.7%"}
{"molecule": "CN(C)C(=O)/C(=C/c1ccc(-c2cccc([N+](=O)[O-])c2)o1)NC(=O)c1ccccc1", "inhibition": "1.2%"}
{"molecule": "O=C(O)CCCN1C(=O)c2ccccc2Sc2ncccc21", "inhibition": "2.1%"}
{"molecule": "COC(=O)[C@@]1(Cc2ccc(F)cc2)[C@H]2c3cc(C(=O)N4CCCC4)n(CCc4ccccn4)c3C[C@H]2CN1C(=O)c1ccccc1", "inhibition": "-0.9%"}
{"molecule": "CCOc1ccc(NC(=O)CCC(=O)NNC(=O)c2ccccc2Cl)cc1", "inhibition": "2%"}
{"molecule": "CC1CCCCN1CCCNC(=O)Cn1c(=O)c2cccn2c2ccccc21", "note": "(centres undefined)", "inhibition": "-1.3%"}
{"molecule": "CC(C)C[C@H](NC(=O)C1CC(=O)N(c2ccc3c(c2)OCO3)C1)C(=O)NC1CCCC1", "note": "(some centres undefined)", "inhibition": "-5%"}
{"molecule": "Cc1ccc(NC(=O)COc2cccc(/C=C3\\SC(=S)N(CCC(=O)O)C3=O)c2)cc1Cl", "inhibition": "79.2% (active)"}
{"molecule": "CCC(CO)(CO)N(CC(=O)Nc1ccc(OC)cc1)CC(=O)Nc1ccc(OC)cc1", "inhibition": "5.4%"}
{"molecule": "CCc1cc2c(C)ccc(C)c2nc1SCC(=O)Nc1c[nH]c(=O)[nH]c1=O", "inhibition": "27.1%"}
{"molecule": "Cc1ccc(NC(=O)CCC(=O)c2ccc(Br)cc2)cc1", "inhibition": "8.7%"}
{"molecule": "O=C(Nc1ccccc1F)N1CCc2ccccc2C1", "inhibition": "-0.6%"}
{"molecule": "Cc1ccccc1-n1c(SCC(=O)Nc2ccccc2Cl)nc2n[nH]c(C)c2c1=N", "inhibition": "-7.4%"}
{"molecule": "CN(C(=O)c1ccc(COc2ccccc2Cl)o1)c1ccccc1", "inhibition": "15%"}
{"molecule": "N#Cc1nc(-c2ccc(OCc3ccc(Cl)cc3)cc2)oc1N1CCC(C(N)=O)CC1", "inhibition": "93.5% (active)"}
{"molecule": "Cc1ccc(OCC(=O)Nc2ccc(C(N)=O)cc2)cc1", "inhibition": "19.4%"}
{"molecule": "COc1ccccc1N1CCN(C2CCCN(C(=O)CCc3cnccn3)C2)CC1", "note": "(centres undefined)", "inhibition": "-1.8%"}
{"molecule": "CCn1c(SCC(=O)Nc2ccc(-c3nc4ccc(C)cc4s3)cc2)nnc1-c1ccccc1", "inhibition": "88.3% (active)"}
{"molecule": "O=C1CN(c2ccc(F)cc2)C(=S)N1c1ccccc1", "inhibition": "4.8%"}
{"molecule": "Cc1ccc(NC(=O)CN2C(=O)S/C(=C\\c3ccc(-c4cccc(C(=O)O)c4C)o3)C2=O)cc1", "inhibition": "97.5% (active)"}
{"molecule": "COc1cc(OC)cc(C(=O)NN(CCC#N)C2=NS(=O)(=O)c3ccccc32)c1", "inhibition": "15.9%"}
{"molecule": "CCn1c(=O)n(CC)c2cc(N3CCCC3)c(NC(=O)c3cccc(OC)c3)cc21", "inhibition": "0.2%"}
{"molecule": "COc1ccc(-c2n[nH]c3c2CN(C(=O)c2ccc(OC)c(OC)c2)CC3)cc1", "inhibition": "-2.9%"}
{"molecule": "Cn1c(=O)c2[nH]c(N3CCCCC3)nc2n(C)c1=O", "inhibition": "6.6%"}
{"molecule": "COc1ccc(NC(=O)CN(C)S(=O)(=O)c2ccc3[nH]c(=O)oc3c2)cc1", "inhibition": "12.6%"}
{"molecule": "O=C(CCc1nnc2ccc(NCc3ccccc3)nn12)NC1CCCCC1", "inhibition": "4.6%"}
{"molecule": "COc1cccc(-c2cc(C(=O)N3CCc4ccccc4C3)[nH]n2)c1", "inhibition": "6.6%"}
{"molecule": "O=C(Cc1ccccc1)Nc1ccc(C(=O)Nc2ccc(O)cc2)cc1", "inhibition": "1.2%"}
{"molecule": "O=C1CCC(C(=O)N2CCCC2)CN1Cc1cccc(C(F)(F)F)c1", "note": "(centres undefined)", "inhibition": "-14.6%"}
{"molecule": "CS(=O)(=O)C1=NSC2=NC(=O)/C(=C\\c3cccn3-c3ccc(Cl)cc3)C(=N)N21", "inhibition": "86.4% (active)"}
{"molecule": "CCCN1CCC(NC(=O)CC2C(=O)NCCN2Cc2ccccc2C)CC1", "note": "(centres undefined)", "inhibition": "-11.6%"}
{"molecule": "Cc1nc2cc(NC(=O)c3ccc(Cl)cc3)ccc2n1C", "inhibition": "-9.5%"}
{"molecule": "O=C(O)c1ccc(N2C(=O)/C(=C/c3ccc(-c4ccc([N+](=O)[O-])cc4)o3)C=C2c2ccccc2)cc1", "inhibition": "99% (active)"}
{"molecule": "COC(=O)c1ccc(COc2ccc(C(C)(C)C)cc2)o1", "inhibition": "29.7%"}
